Measured values published in the supplement of paper PMC4466140.

Columns and labels:
Assay in all cases: SPOT peptide array binding signal intensity (averaged, normalized) (arbitrary units (background-subtracted, floor 0; scale differs between SH3 domains)); higher = stronger binding of the SH3 domain to the peptide
SpBzz1-D2 = target: SpBzz1-D2
Summary of the method: (§1)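 E. coli BL21(DE3) was used to express GST-fused SH3 domains from four yeast species, which were then purified on glutathione Sepharose. These were incubated at 10 μg/ml in TBS-based blocking buffer overnight at 4°C on cellulose membranes carrying synthetic 15-mer peptides, in which cysteines were replaced by serines. Binding signal is the replicate average of normalized, background-subtracted spot intensity, in arbitrary units that differ between domains.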

SpCyk3 = target: SpCyk3
Summary of the method: as §1

SpHof1 = target: SpHof1
Summary of the method: as §1

SpHof1-2 = target: SpHof1-2
Summary of the method: as §1

SpHof1-3 = target: SpHof1-3
Summary of the method: as §1

SpHse1 = target: SpHse1
Summary of the method: as §1

SpLsb1 = target: SpLsb1
Summary of the method: as §1

SpLsb4 = target: SpLsb4
Summary of the method: as §1

SpMyo1 = target: SpMyo1
Summary of the method: as §1

SpNbp2 = target: SpNbp2
Summary of the method: as §1

SpPex13 = target: SpPex13
Summary of the method: as §1

SpRvs167 = target: SpRvs167
Summary of the method: as §1

SpSla1-D1-D2 = target: SpSla1-D1-D2
Summary of the method: as §1

SpSla1-D3 = target: SpSla1-D3
Summary of the method: as §1

AgAbp1 = target: AgAbp1
Summary of the method: as §1

AgBbc1 = target: AgBbc1
Summary of the method: as §1

AgBem1-D1 = target: AgBem1-D1
Summary of the method: as §1

AgBzz1-D1 = target: AgBzz1-D1
Summary of the method: as §1

AgBzz1-D2 = target: AgBzz1-D2
Summary of the method: as §1

AgCyk3 = target: AgCyk3
Summary of the method: as §1

AgFus1 = target: AgFus1
Summary of the method: as §1

AgHof1 = target: AgHof1
Summary of the method: as §1

AgHse1 = target: AgHse1
Summary of the method: as §1

AgLsb1 = target: AgLsb1
Summary of the method: as §1

AgLsb4 = target: AgLsb4
Summary of the method: as §1

AgMyo5 = target: AgMyo5
Summary of the method: as §1

AgNbp2 = target: AgNbp2
Summary of the method: as §1

AgRvs167 = target: AgRvs167
Summary of the method: as §1

AgSho1 = target: AgSho1
Summary of the method: as §1

AgSla1-D1-D2 = target: AgSla1-D1-D2
Summary of the method: as §1

AgSla1-D3 = target: AgSla1-D3
Summary of the method: as §1

CaAbp1-D1 = target: CaAbp1-D1
Summary of the method: as §1

CaAbp1-D2 = target: CaAbp1-D2
Summary of the method: as §1

CaBbc1 = target: CaBbc1
Summary of the method: as §1

CaBem1-D1 = target: CaBem1-D1
Summary of the method: as §1

CaBzz1-D1 = target: CaBzz1-D1
Summary of the method: as §1

CaBzz1-D2 = target: CaBzz1-D2
Summary of the method: as §1

CaCyk3 = target: CaCyk3
Summary of the method: as §1

CaFus1 = target: CaFus1
Summary of the method: as §1

CaHof1 = target: CaHof1
Summary of the method: as §1

CaHse1 = target: CaHse1
Summary of the method: as §1

CaLsb1 = target: CaLsb1
Summary of the method: as §1

CaLsb4 = target: CaLsb4
Summary of the method: as §1

CaMyo5 = target: CaMyo5
Summary of the method: as §1

CaNbp2 = target: CaNbp2
Summary of the method: as §1

CaRvs167 = target: CaRvs167
Summary of the method: as §1

CaRvs167-3 = target: CaRvs167-3
Summary of the method: as §1

CaSho1 = target: CaSho1
Summary of the method: as §1

CaSla1-D1-D2 = target: CaSla1-D1-D2
Summary of the method: as §1

CaSla1-D3 = target: CaSla1-D3
Summary of the method: as §1

ScAbp1 = target: ScAbp1
Summary of the method: as §1

ScBbc1 = target: ScBbc1
Summary of the method: as §1

ScBem1-D1 = target: ScBem1-D1
Summary of the method: as §1

ScBzz1-D1 = target: ScBzz1-D1
Summary of the method: as §1

ScBzz1-D2 = target: ScBzz1-D2
Summary of the method: as §1

ScCyk3 = target: ScCyk3
Summary of the method: as §1

ScFus1 = target: ScFus1
Summary of the method: as §1

ScHof1 = target: ScHof1
Summary of the method: as §1

ScHse1 = target: ScHse1
Summary of the method: as §1

ScLsb1 = target: ScLsb1
Summary of the method: as §1

ScLsb2 = target: ScLsb2
Summary of the method: as §1

ScLsb3 = target: ScLsb3
Summary of the method: as §1

ScLsb4 = target: ScLsb4
Summary of the method: as §1

ScMyo3 = target: ScMyo3
Summary of the method: as §1

ScMyo5 = target: ScMyo5
Summary of the method: as §1

ScNbp2 = target: ScNbp2
Summary of the method: as §1

ScPex13 = target: ScPex13
Summary of the method: as §1

ScRvs167 = target: ScRvs167
Summary of the method: as §1

ScSho1 = target: ScSho1
Summary of the method: as §1

ScSla1-D1-D2 = target: ScSla1-D1-D2
Summary of the method: as §1

ScSla1-D3 = target: ScSla1-D3
Summary of the method: as §1

SpAbp1-D1 = target: SpAbp1-D1
Summary of the method: as §1

SpBbc1 = target: SpBbc1
Summary of the method: as §1

SpBzz1-D1 = target: SpBzz1-D1
Summary of the method: as §1

In the case of HRRRRVFSIPSLKSI, the “SPOT peptide array binding signal intensity” value (SpBzz1-D2) is reported as 0.5, the “SPOT peptide array binding signal intensity” value (SpCyk3) is reported as 6 and the “SPOT peptide array binding signal intensity” value (SpHof1) is reported as 322. For the same binder, the “SPOT peptide array binding signal intensity” value (SpHof1-2) was 51.2, the “SPOT peptide array binding signal intensity” value (SpHof1-3) was 622 and the “SPOT peptide array binding signal intensity” value (SpHse1) was 997. The “SPOT peptide array binding signal intensity” value (SpLsb1) was 11, the “SPOT peptide array binding signal intensity” value (SpLsb4) was 372 and the “SPOT peptide array binding signal intensity” value (SpMyo1) was 8.25. The “SPOT peptide array binding signal intensity” value (SpNbp2) was 1660, the “SPOT peptide array binding signal intensity” value (SpPex13) was 21 and the “SPOT peptide array binding signal intensity” value (SpRvs167) was 55.8. For the same binder, the “SPOT peptide array binding signal intensity” value (SpSla1-D1-D2) was at most 0 and the “SPOT peptide array binding signal intensity” value (SpSla1-D3) was 30.

FPGKKSPRLPHRNKK was tested, and the “SPOT peptide array binding signal intensity” value (AgAbp1) was 2580, the “SPOT peptide array binding signal intensity” value (AgBbc1) was 61.9 and the “SPOT peptide array binding signal intensity” value (AgBem1-D1) was 47.5. The “SPOT peptide array binding signal intensity” value (AgBzz1-D1) was 50, the “SPOT peptide array binding signal intensity” value (AgBzz1-D2) was 33.5 and the “SPOT peptide array binding signal intensity” value (AgCyk3) was at most 0. The “SPOT peptide array binding signal intensity” value (AgFus1) was 6.5, the “SPOT peptide array binding signal intensity” value (AgHof1) was 35.8 and the “SPOT peptide array binding signal intensity” value (AgHse1) was 82.5. For the same binder, the “SPOT peptide array binding signal intensity” value (AgLsb1) was at most 0, the “SPOT peptide array binding signal intensity” value (AgLsb4) was 1270 and the “SPOT peptide array binding signal intensity” value (AgMyo5) was at most 0. For the same binder, the “SPOT peptide array binding signal intensity” value (AgNbp2) was 87.2, the “SPOT peptide array binding signal intensity” value (AgRvs167) was 12 and the “SPOT peptide array binding signal intensity” value (AgSho1) was 33. For the same binder, the “SPOT peptide array binding signal intensity” value (AgSla1-D1-D2) was 144, the “SPOT peptide array binding signal intensity” value (AgSla1-D3) was 13.5 and the “SPOT peptide array binding signal intensity” value (CaAbp1-D1) was 2250. The “SPOT peptide array binding signal intensity” value (CaAbp1-D2) was 2660, the “SPOT peptide array binding signal intensity” value (CaBbc1) was 372 and the “SPOT peptide array binding signal intensity” value (CaBem1-D1) was 49.8. The “SPOT peptide array binding signal intensity” value (CaBzz1-D1) was 167, the “SPOT peptide array binding signal intensity” value (CaBzz1-D2) was 126 and the “SPOT peptide array binding signal intensity” value (CaCyk3) was 4.75. The “SPOT peptide array binding signal intensity” value (CaFus1) was 232, the “SPOT peptide array binding signal intensity” value (CaHof1) was at most 0 and the “SPOT peptide array binding signal intensity” value (CaHse1) was 5.12. For the same binder, the “SPOT peptide array binding signal intensity” value (CaLsb1) was 0.25, the “SPOT peptide array binding signal intensity” value (CaLsb4) was 4250 and the “SPOT peptide array binding signal intensity” value (CaMyo5) was at most 0. The “SPOT peptide array binding signal intensity” value (CaNbp2) was 216, the “SPOT peptide array binding signal intensity” value (CaRvs167) was 247 and the “SPOT peptide array binding signal intensity” value (CaRvs167-3) was 7.25. The “SPOT peptide array binding signal intensity” value (CaSho1) was 152, the “SPOT peptide array binding signal intensity” value (CaSla1-D1-D2) was 332 and the “SPOT peptide array binding signal intensity” value (CaSla1-D3) was at most 0. The “SPOT peptide array binding signal intensity” value (ScAbp1) was 918, the “SPOT peptide array binding signal intensity” value (ScBbc1) was 15.5 and the “SPOT peptide array binding signal intensity” value (ScBem1-D1) was 7. For the same binder, the “SPOT peptide array binding signal intensity” value (ScBzz1-D1) was 9.5, the “SPOT peptide array binding signal intensity” value (ScBzz1-D2) was 4.25 and the “SPOT peptide array binding signal intensity” value (ScCyk3) was 12.5. The “SPOT peptide array binding signal intensity” value (ScFus1) was at most 0, the “SPOT peptide array binding signal intensity” value (ScHof1) was at most 0 and the “SPOT peptide array binding signal intensity” value (ScHse1) was 473. The “SPOT peptide array binding signal intensity” value (ScLsb1) was 47.1, the “SPOT peptide array binding signal intensity” value (ScLsb2) was 0.5 and the “SPOT peptide array binding signal intensity” value (ScLsb3) was 3120. For the same binder, the “SPOT peptide array binding signal intensity” value (ScLsb4) was 1170, the “SPOT peptide array binding signal intensity” value (ScMyo3) was at most 0 and the “SPOT peptide array binding signal intensity” value (ScMyo5) was at most 0. For the same binder, the “SPOT peptide array binding signal intensity” value (ScNbp2) was 186, the “SPOT peptide array binding signal intensity” value (ScPex13) was 393 and the “SPOT peptide array binding signal intensity” value (ScRvs167) was 714. For the same binder, the “SPOT peptide array binding signal intensity” value (ScSho1) was 322, the “SPOT peptide array binding signal intensity” value (ScSla1-D1-D2) was 570 and the “SPOT peptide array binding signal intensity” value (ScSla1-D3) was 5.25. For the same binder, the “SPOT peptide array binding signal intensity” value (SpAbp1-D1) was 756, the “SPOT peptide array binding signal intensity” value (SpBbc1) was 0.875 and the “SPOT peptide array binding signal intensity” value (SpBzz1-D1) was 208. For the same binder, the “SPOT peptide array binding signal intensity” value (SpBzz1-D2) was 0.125, the “SPOT peptide array binding signal intensity” value (SpCyk3) was 1.53e-05 and the “SPOT peptide array binding signal intensity” value (SpHof1) was 15.2. For the same binder, the “SPOT peptide array binding signal intensity” value (SpHof1-2) was 19.8, the “SPOT peptide array binding signal intensity” value (SpHof1-3) was 270 and the “SPOT peptide array binding signal intensity” value (SpHse1) was 142. The “SPOT peptide array binding signal intensity” value (SpLsb1) was 17.9, the “SPOT peptide array binding signal intensity” value (SpLsb4) was 2700 and the “SPOT peptide array binding signal intensity” value (SpMyo1) was 4.25. The “SPOT peptide array binding signal intensity” value (SpNbp2) was 176, the “SPOT peptide array binding signal intensity” value (SpPex13) was 6.5 and the “SPOT peptide array binding signal intensity” value (SpRvs167) was 833. The “SPOT peptide array binding signal intensity” value (SpSla1-D1-D2) was 5 and the “SPOT peptide array binding signal intensity” value (SpSla1-D3) was 13.
